Measurements as given in PubChem BioAssay AID1310 (The Scripps Research Institute Molecular Screening Center, 2008).
Some of the results follow. Unmarked numbers belong to inactive results. Activity calls are given as the source filed them.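 Rule for the calls: active = inhibition above the mean of solvent-only control wells plus 3 SD, set per campaign (cut at about 25% in these data); inactive = the rest.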

experiment: STAT3 reporter inhibition by STAT1 hits, counter-screen for STAT1 inhibitor project, U3A cells, luciferase, luminescence, triplicate (AID 1310); conditions: IL-6 STAT3 luciferase reporter, at 5.7 µM, stronger effect = higher value, cells lacking STAT1;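 note: 0% = IL-6 plus DMSO and 100% = IL-6 plus nifuroxazide control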

SMILES	inhibition
NS(=O)(=O)c1cccc(NC(=O)CSc2nc3ccccc3n2-c2ccccc2)c1	-2.95%
CCOC(=O)N1CCN(C(=O)CSc2nnc(-c3c[nH]c4ccccc34)n2CCOC)CC1	-4.2%
CCOC(=O)N1CCN(C(=O)C2CCN(c3ncnc4c3sc3cccc(F)c34)CC2)CC1	4.65%
CCOC(=O)C(=CNc1cccc(C)n1)C(=O)OCC	9.3%
O=C(CCl)N(Cc1cccc([N+](=O)[O-])c1)c1cccc(Cl)c1	47% (active)
Cc1ccc(C2=Nc3c(ccc4ccccc34)C(c3ccncc3)=NN2)cc1	-38.9%
COc1ccc(C(=O)Nc2ccccc2C(=O)N/N=C/c2ccccc2OC)cc1	-7.2%
COc1ccc(C2CC(c3cccs3)=NN2c2nc(C)c(C(C)=O)s2)cc1OC (stereo not given)	13.4%
C[C@@H]1C[C@@H]2O[C@H]2/C=C\C=C\C(=O)Cc2c(Cl)c(O)cc(O)c2C(=O)O1	70% (active)
COC(=O)C1=CN(Cc2ccc(OC)c(OC)c2)C=C(C(=O)OC)C1c1cccs1	-3.35%
